Our source for the growth inhibition, inhibition and outcome values is PubChem BioAssay.

Molecules are shown by their SMILES. Values without a mark were called inactive. For some of these results: Potency and affinity values are given separately. Calls of active or inactive are those of the source. Unless noted, no rule for the calls is given here.

Experiment [1] can be described thus: antimalarial activity against Dd2 strain (AID 2302;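 active = growth inhibition above 50% at the single 2 µM test dose, taken to imply half-maximal potency below 2 µM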;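 also: 0% = DMSO untreated growth and 100% = chloroquine plus artemisinin killed control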). To be noted: P. falciparum Dd2 in RBCs, LDH growth readout, 72 h; at 2 µM; stronger effect = higher value.
A short description of experiment [2]: HepG2 cytotoxicity, primary screen, cytotoxicity control for P. falciparum antimalarial project, cell-based, ATP luminescence (AID 2303;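 active = inhibition above 50%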;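 also: 0% = DMSO wells and 100% = digitonin-killed cells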). Particulars: HepG2 viability, 24-48 h, at 10 µM, stronger effect = higher value.
Experiment [3] has as its target L-lactate dehydrogenase (Plasmodium falciparum (isolate CDC / Honduras)) (UniProt Q27743). The experiment in a line: PfLDH activity inhibition – cell lysate, 3D7 strain, counter-screen for P. falciparum growth inhibition project (AID 2304).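 Also: 0% = vehicle and 100% = reference inhibitor.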 Particulars: P. falciparum 3D7 crude extract, LDH APAD/NBT absorbance; at 2 µM; stronger effect = higher value.
Experiment [4] in a line: inhibition of 3D7 malaria parasite growth – strain 3D7 (AID 2306).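 Also: 0% = DMSO wells and 100% = chloroquine plus artemisinin control wells.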 Particulars: P. falciparum 3D7 erythrocytic growth, LDH absorbance, 72 h; at 2 µM; stronger effect = higher value.
Experiment [5] deals with Calcium-dependent protein kinase 1 (Plasmodium falciparum (isolate 3D7)) (UniProt P62344). The experiment can be described thus: PfCDPK1 kinase inhibitors, biochemical, TCAMS library (AID 1159585; cut-off not given, nearly all actives have IC50 up to about 0.98 µM;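 also: inhibitors leave more ATP so luminescence rises with inhibition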). To be noted: recombinant PfCDPK1, Kinase-Glo ATP depletion luminescence. For orientation: Kinase-Glo reads ATP consumption through a luciferase reaction.
Calcium-dependent protein kinase 1 (Plasmodium falciparum (isolate 3D7)), sequence (P62344 whole entry, looked up): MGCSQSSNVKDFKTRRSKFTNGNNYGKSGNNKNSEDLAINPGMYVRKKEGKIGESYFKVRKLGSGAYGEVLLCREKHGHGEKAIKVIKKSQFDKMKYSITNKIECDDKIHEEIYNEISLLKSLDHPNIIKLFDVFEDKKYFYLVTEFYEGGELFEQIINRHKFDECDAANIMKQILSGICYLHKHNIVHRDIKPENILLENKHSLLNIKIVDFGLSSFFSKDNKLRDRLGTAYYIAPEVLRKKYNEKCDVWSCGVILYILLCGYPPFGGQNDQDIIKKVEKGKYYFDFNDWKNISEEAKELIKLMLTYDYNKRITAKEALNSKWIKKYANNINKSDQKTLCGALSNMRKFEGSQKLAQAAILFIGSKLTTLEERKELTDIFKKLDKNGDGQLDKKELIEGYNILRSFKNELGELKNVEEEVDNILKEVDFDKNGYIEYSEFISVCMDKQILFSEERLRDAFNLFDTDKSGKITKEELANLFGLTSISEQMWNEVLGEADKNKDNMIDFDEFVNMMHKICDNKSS
Experiment [6] concerns the target Plasmodium falciparum protein kinase 6 (PK6, PF3D7_1337100) (UniProt Q8IDW1). The experiment can be described thus: PfPK6 kinase inhibitors, biochemical, TCAMS library (AID 1159586). Particulars: recombinant PfPK6, Kinase-Glo ATP depletion luminescence.
Experiment [7] concerns the target Protein kinase 7 (PK7), Plasmodium falciparum 3D7 (PF3D7_0213400) (UniProt Q7YTF7). The experiment can be described thus: inhibition of Plasmodium PK7 catalytic activity – biochemical, TCAMS antimalarial set, Kinase-Glo luminescence (AID 1159587). To be noted: recombinant PfPK7, Kinase-Glo ATP depletion luminescence.
Experiment [8] deals with Calcium-dependent protein kinase 4 (Plasmodium falciparum (isolate 3D7)) (UniProt Q8IBS5). The experiment in a line: PfCDPK4 kinase inhibitors, biochemical, TCAMS library (AID 1159588; cut-off not given, nearly all actives have IC50 up to about 0.91 µM). To be noted: recombinant PfCDPK4, Kinase-Glo ATP depletion luminescence.
Calcium-dependent protein kinase 4 (Plasmodium falciparum (isolate 3D7)), sequence (Q8IBS5 whole entry, looked up): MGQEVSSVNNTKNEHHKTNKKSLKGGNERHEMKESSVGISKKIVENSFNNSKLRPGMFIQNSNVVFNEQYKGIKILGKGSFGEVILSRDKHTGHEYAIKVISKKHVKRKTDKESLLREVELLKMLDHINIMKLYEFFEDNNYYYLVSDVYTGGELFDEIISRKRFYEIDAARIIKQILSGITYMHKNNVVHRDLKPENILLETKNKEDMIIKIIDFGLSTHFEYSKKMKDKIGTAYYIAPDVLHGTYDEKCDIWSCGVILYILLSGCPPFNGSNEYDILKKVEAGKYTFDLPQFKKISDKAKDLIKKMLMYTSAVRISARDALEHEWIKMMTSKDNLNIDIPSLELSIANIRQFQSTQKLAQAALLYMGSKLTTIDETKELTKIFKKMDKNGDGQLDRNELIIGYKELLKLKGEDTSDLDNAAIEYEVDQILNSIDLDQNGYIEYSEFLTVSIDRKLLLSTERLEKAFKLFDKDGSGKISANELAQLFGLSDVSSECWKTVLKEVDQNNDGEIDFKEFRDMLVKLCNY

Plasmodium falciparum protein kinase 6 (PK6, PF3D7_1337100), sequence (Q8IDW1 1-305): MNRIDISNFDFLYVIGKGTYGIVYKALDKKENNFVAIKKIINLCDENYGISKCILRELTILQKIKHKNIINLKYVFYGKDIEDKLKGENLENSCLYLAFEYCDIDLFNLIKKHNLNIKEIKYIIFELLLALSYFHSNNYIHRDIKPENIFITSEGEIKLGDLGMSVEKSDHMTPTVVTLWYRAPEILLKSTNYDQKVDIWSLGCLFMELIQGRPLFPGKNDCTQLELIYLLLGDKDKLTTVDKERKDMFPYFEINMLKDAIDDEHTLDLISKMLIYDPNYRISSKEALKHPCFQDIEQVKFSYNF
Protein kinase 7 (PK7), Plasmodium falciparum 3D7 (PF3D7_0213400), sequence (Q7YTF7 1-343): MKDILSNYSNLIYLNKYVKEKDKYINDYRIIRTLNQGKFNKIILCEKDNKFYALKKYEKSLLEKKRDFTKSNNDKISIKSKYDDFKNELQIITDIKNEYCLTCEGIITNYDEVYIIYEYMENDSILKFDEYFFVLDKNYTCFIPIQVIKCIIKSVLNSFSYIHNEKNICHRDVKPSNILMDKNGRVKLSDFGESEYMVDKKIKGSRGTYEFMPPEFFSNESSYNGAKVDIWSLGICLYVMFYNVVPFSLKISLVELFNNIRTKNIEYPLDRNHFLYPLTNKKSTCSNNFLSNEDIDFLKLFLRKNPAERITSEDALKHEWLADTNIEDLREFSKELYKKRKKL
L-lactate dehydrogenase (Plasmodium falciparum (isolate CDC / Honduras)), sequence (Q27743 whole entry, looked up): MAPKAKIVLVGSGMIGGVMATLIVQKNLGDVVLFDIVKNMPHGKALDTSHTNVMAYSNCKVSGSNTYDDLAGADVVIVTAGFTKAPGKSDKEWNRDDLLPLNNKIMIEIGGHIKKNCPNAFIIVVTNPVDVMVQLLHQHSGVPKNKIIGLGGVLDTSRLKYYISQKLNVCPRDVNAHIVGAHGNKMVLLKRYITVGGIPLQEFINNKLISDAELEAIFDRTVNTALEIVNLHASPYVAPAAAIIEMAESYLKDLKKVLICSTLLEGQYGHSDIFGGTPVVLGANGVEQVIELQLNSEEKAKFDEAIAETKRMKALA

Regarding `COc1ccc(CNC2CCCC2)cc1-c1ccc(S(=O)(=O)NCCN2CCCC2)s1`, the growth inhibition in experiment [1] is 17%; in experiment [4], 96% (active). In addition, the inhibition was 17% in experiment [2] and -3% in experiment [3]. Moreover, the result in experiment [5], in experiment [6], in experiment [7] and in experiment [8] was inactive.

`O=C(/C=C/c1ccc(Cl)c(Cl)c1)NCCCCCN1CCC(NC(=O)Nc2cccc(F)c2)CC1`: the growth inhibition is 6% in experiment [1] and 100% (active) in experiment [4]. Moreover, the inhibition in experiment [2] was 30%; in experiment [3] it was 2%. The outcome in experiment [5], in experiment [6], in experiment [7] and in experiment [8] was inactive.

As to `COc1ccc(C2=C(Nc3ccc4oc5ccccc5c4c3)c3ccccc3C2=O)cc1`, the growth inhibition was 92% (active) in experiment [1] and 93% (active) in experiment [4]. For the same compound, the values for the inhibition in experiment [2] and in experiment [3] were 9% and 5%, respectively. In addition, the result in experiment [5], in experiment [6], in experiment [7] and in experiment [8] was inactive.

For `O=C(Nc1ccccc1)N(Cc1ccc(-c2ccc(CNC3CCCC3)cc2)cc1)C1CCN(Cc2ccccc2)CC1`, the figures for the growth inhibition in experiment [1] and in experiment [4] were 61% (active) and 100% (active), respectively. Also, the inhibition in experiment [2] was 34%; in experiment [3], -5%. Also, the result in experiment [5], in experiment [6], in experiment [7] and in experiment [8] was inactive.

Turning to `CC(C)C[C@H](NC(=O)c1ccc(OCCN2CCOCC2)cc1)C(=O)N[C@H](/C=N/N(C)C(=O)c1ccccc1)CCc1ccccc1`, the growth inhibition in experiment [1] is 72% (active); in experiment [4] it was 91% (active). Besides, the inhibition in experiment [2] was 8%; in experiment [3] it was 1%. In addition, the outcome in experiment [5], in experiment [6], in experiment [7] and in experiment [8] was inactive.

As for `COCCNCc1cccc(-c2ccccc2CN(C(=O)c2ccc3c(c2)OCO3)c2ccc(OC)cc2)c1`, the growth inhibition in experiment [1] is 46%; in experiment [4], 90% (active). Also, the inhibition in experiment [2] is 6%; in experiment [3], 2%. Besides, the result in experiment [5], in experiment [6], in experiment [7] and in experiment [8] was inactive.

`O=S(=O)(Nc1ccc(CCN2CCC(N3CCCCC3)CC2)cc1)c1ccc2ccccc2c1`: the growth inhibition in experiment [1] is 80% (active); in experiment [4], 101% (active). Also, the values for the inhibition in experiment [2] and in experiment [3] were 44% and -2%, respectively. Moreover, the outcome in experiment [5], in experiment [6], in experiment [7] and in experiment [8] was inactive.

As to `C=CC[C@@H](C(=O)OCC)[C@@H]1[C@@H](N(CC=C)C(=O)OC(C)(C)C)CCN1C(=O)OCc1ccccc1`, the growth inhibition is 68% (active) in experiment [1] and 92% (active) in experiment [4]. In addition, the inhibition was 2% in experiment [2] and 4% in experiment [3]. Also, the outcome in experiment [5], in experiment [6], in experiment [7] and in experiment [8] was inactive.

Consider `Cc1ccccc1C1CCN(C2CCC(NC(=O)/C=C/c3cc(F)ccc3F)CC2)CC1` (stereo not given), for which the growth inhibition in experiment [1] is 36%; in experiment [4], 85% (active). In addition, the inhibition in experiment [2] was 47%; in experiment [3], -2%. Besides, the outcome in experiment [5], in experiment [6], in experiment [7] and in experiment [8] was inactive.

As to `CN(C)CCN(C)Cc1ccc(-c2cccc(-c3nc4ccccc4[nH]3)c2)cc1`, the growth inhibition was 78% (active) in experiment [1] and 101% (active) in experiment [4]. For the same compound, the results for the inhibition in experiment [2] and in experiment [3] were 46% and -1%, respectively. Besides, the outcome in experiment [5], in experiment [6], in experiment [7] and in experiment [8] was inactive.

Consider `COc1ccc(C)c(Nc2ccnc(Nc3cccc(-c4nc5ccccc5[nH]4)c3)n2)c1`, for which the growth inhibition in experiment [1] was 35%; in experiment [4] it was 98% (active). The results for the inhibition in experiment [2] and in experiment [3] were 27% and -1%, respectively. Further, the result in experiment [5], in experiment [6], in experiment [7] and in experiment [8] was inactive.

For the compound `CCN(CC)CCN(Cc1ccc(-c2ccc(C(F)(F)F)cc2)cc1)C(=O)Cn1c(CCc2cccc(F)c2F)nc(=O)c2ccc(C(F)(F)F)cc21`, the growth inhibition in experiment [1] is 55% (active); in experiment [4], 99% (active). In addition, the inhibition in experiment [2] was 19%; in experiment [3] it was -2%. Further, the result in experiment [5], in experiment [6], in experiment [7] and in experiment [8] was inactive.

For `CC(C)(C)C(=O)Oc1ccc(CC2NCCc3cc(OC(=O)C(C)(C)C)c(OC(=O)C(C)(C)C)cc32)cc1OC(=O)C(C)(C)C` (stereo not given), the values for the growth inhibition in experiment [1] and in experiment [4] were 96% (active) and 97% (active), respectively. The inhibition in experiment [2] was 3%; in experiment [3], 5%. Further, the result in experiment [5], in experiment [6], in experiment [7] and in experiment [8] was inactive.

`CCC1(C)N=C(N)N=C(N)N1c1ccc(Cl)cc1` (stereo not given): the growth inhibition was -1% in experiment [1] and 95% (active) in experiment [4]. Besides, the inhibition in experiment [2] was 7%; in experiment [3], -3%. Further, the outcome in experiment [5], in experiment [6], in experiment [7] and in experiment [8] was inactive.

For `NC(N)=NCCCCN(Cc1ccccc1)c1ccccc1`, the growth inhibition is 98% (active) in experiment [1] and 100% (active) in experiment [4]. Besides, the inhibition in experiment [2] and in experiment [3] was -4% each time. For the same compound, the result in experiment [5], in experiment [6], in experiment [7] and in experiment [8] was inactive.

In the case of `COc1cc(OC)cc(C(=O)N2CCOC(CCN3CCC(c4ccccc4)CC3)(c3ccc(Cl)c(Cl)c3)C2)c1` (stereo not given), the growth inhibition is 61% (active) in experiment [1] and 85% (active) in experiment [4]. Further, the inhibition in experiment [2] is 13%; in experiment [3], 1%. Besides, the outcome in experiment [5], in experiment [6], in experiment [7] and in experiment [8] was inactive.

Turning to `COc1ccc2cc(-c3nc(-c4c(Cl)cccc4Cl)[nH]c3-c3ccnc(NCCCN4CCCCC4C)c3)ccc2c1` (stereo not given), the growth inhibition is 86% (active) in experiment [1] and 94% (active) in experiment [4]. Moreover, the inhibition in experiment [2] was 19%; in experiment [3], -1%. Further, the result in experiment [5], in experiment [6], in experiment [7] and in experiment [8] was inactive.

With `Nc1c2ccccc2nc2ccc(Cl)cc12`, the growth inhibition in experiment [1] was 100% (active); in experiment [4] it was 101% (active). Further, the inhibition was 55% (active) in experiment [2] and 6% in experiment [3]. The outcome in experiment [5], in experiment [6], in experiment [7] and in experiment [8] was inactive.

On to `Cc1cc(N[C@@H](Cc2ccccc2)C(=O)NCc2cccc(F)c2)nc(NCC2CCCCC2)n1`, for which the growth inhibition is 42% in experiment [1] and 101% (active) in experiment [4]. For the same compound, the inhibition in experiment [2] is 43%; in experiment [3] it was -2%. Moreover, the result in experiment [5], in experiment [6], in experiment [7] and in experiment [8] was inactive.

Regarding `CCc1cc2c3c(N)nc(N)nc3ccc2n1C(CC)CC`, the growth inhibition in experiment [1] is 12%; in experiment [4], 96% (active). In addition, the results for the inhibition in experiment [2] and in experiment [3] were 71% (active) and 5%, respectively. The result in experiment [5], in experiment [6], in experiment [7] and in experiment [8] was inactive.

The term inhibition denotes the relative decrease from the control value, in per cent.
